# PMC4336329 (PLoS ONE, 2015)
# About 14,000 (4.5%) of roughly 310,000 compounds showed an effect of 50% or more. The effect is printed as a negative number. The list comes from a sample in which strong results are over-represented; it also holds similar structures and randomly drawn compounds.
# Biological target: human ether-à-go-go-related gene (hERG) potassium channel (human, UniProt Q12809)
# Experiment: primary screen, population patch clamp on CHO cells stably expressing hERG; higher = less effect of the substance
# 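Note: peak tail current of the secondary pulse compared with the same well before compound.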
# Sequence of human ether-à-go-go-related gene (hERG) potassium channel (Q12809 whole entry, looked up): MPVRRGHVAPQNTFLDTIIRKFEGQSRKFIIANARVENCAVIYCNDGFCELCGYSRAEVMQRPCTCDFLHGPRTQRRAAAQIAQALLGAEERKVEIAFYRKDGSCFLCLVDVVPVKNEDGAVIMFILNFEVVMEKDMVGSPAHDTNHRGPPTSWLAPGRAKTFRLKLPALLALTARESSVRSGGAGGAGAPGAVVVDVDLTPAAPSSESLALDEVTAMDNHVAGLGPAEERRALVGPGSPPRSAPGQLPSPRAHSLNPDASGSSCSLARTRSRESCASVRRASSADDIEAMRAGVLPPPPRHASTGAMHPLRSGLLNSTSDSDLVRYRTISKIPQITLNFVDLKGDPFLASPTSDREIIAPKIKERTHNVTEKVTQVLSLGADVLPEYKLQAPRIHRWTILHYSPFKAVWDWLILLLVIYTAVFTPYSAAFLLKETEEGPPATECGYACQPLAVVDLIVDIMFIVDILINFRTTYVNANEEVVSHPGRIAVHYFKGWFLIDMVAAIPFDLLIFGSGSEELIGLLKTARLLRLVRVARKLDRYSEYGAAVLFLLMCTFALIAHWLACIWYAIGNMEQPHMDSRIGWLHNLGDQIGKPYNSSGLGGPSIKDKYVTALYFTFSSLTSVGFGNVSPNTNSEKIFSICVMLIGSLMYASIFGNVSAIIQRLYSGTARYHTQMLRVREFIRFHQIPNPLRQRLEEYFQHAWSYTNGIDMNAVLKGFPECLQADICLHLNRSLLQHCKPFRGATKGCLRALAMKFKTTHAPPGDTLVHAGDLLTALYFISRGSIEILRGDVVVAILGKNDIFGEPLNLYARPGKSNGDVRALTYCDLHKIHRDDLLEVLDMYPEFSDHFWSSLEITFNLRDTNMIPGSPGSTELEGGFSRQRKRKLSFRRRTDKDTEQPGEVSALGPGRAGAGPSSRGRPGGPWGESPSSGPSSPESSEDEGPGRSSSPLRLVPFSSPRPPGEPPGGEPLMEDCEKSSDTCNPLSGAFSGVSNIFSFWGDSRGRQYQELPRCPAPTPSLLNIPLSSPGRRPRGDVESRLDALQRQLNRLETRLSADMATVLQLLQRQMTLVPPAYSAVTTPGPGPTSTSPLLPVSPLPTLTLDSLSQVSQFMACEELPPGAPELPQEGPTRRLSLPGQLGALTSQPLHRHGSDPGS
row,Compound,"hERG current change (%, negative = inhibition) at 10uM [%]"
1,Cc1ccc(N2CC(C(=O)OCc3ccccc3)CC2=O)cc1 (stereo not shown),-15.6
2,CCOC(=O)/C(C#N)=C\c1ccc(N2CCN(C)CC2)cc1,-38.2
3,Cc1ccc(-n2ncc3c2CC(C)(C)CC3NC(=O)CCc2cccnc2)cc1 (stereo not shown),-63.9
4,CCOC(=O)CC(NC(=O)c1cc2cc(Br)ccc2oc1=O)c1cccc([N+](=O)[O-])c1 (stereo not shown),-27.5
5,CCCCNC(=O)CCC(=O)Nc1ccc2nc(N3CCCCC3)cc(C)c2c1,-18.5
6,Cc1cccc(OCC(O)Cn2c(N3CCCCC3)nc3c2c(=O)n(C)c(=O)n3C)c1 (stereo not shown),-13.7
7,Fc1ccc(Oc2nnnn2-c2ccccc2)cc1,44.8
8,Cc1ccc(-c2c[n+](CC(=O)c3ccc(Br)cc3)c3n2CCCCC3)cc1.[Br-],-61.4
9,N#CC1=C(Nc2ccccc2)SC=C(c2ccc(Br)cc2)N=C1N1CCOCC1,-64.7
10,O=C(c1ccc(COc2ccc(Cl)cc2)o1)N1CCN(Cc2ccc3c(c2)OCO3)CC1,-12.7
11,Cc1cc2nc(-c3ccco3)cc(C(F)(F)F)n2n1,-5.82
12,CN1CCN(Cc2ccc(Sc3ccc(Cl)cc3)c([N+](=O)[O-])c2)CC1,-80.4
13,Cc1ccc(CCCNC(=O)C2CCC(=O)N(Cc3cccc(F)c3)C2)cc1 (stereo not shown),-53.4
14,O=C(COc1ccc(-c2ccccc2)cc1)N/N=C/c1ccccc1Br,19.7
15,COc1ccc(-c2cc(C)no2)cc1S(=O)(=O)N1CCCCC1,2.3
16,CCOc1ccc(N2C(=O)CC(N(O)c3ccccc3)C2=O)cc1 (stereo not shown),2.96
17,Cc1ccc(-n2c(=O)c(C#N)cc3c(=O)n4cccc(C)c4nc32)cc1,1.03
18,Cc1ccc(Nc2c(-c3ccc(C)o3)nc3cnccn23)cc1,4.98
19,Cc1ccc(CN(C)CC(=O)NC(C)c2ccccc2)cc1 (stereo not shown),-16
20,C[C@H](CCC(=O)NCC(=O)[O-])[C@H]1CC[C@H]2[C@@H]3[C@H](O)C[C@@H]4C[C@H](O)CC[C@]4(C)[C@H]3C[C@H](O)[C@]12C.O.[Na+],-21.4
21,COCCCn1c(SCC(=O)NC2CCCCC2)nnc1-c1ccncc1,19.8
22,O=C(Cc1ccc(Br)cc1)N1CCN(Cc2ccccc2)CC1,-30.9

row,Compound,"hERG current change (%, negative = inhibition) at 10uM [%]"
1,c1cnc(N2CCSCC2)nc1,0.773
2,Cn1c(O)c(C=NCCN2CCNCC2)c(=O)[nH]c1=O,13.6
3,COCCCNCCCCOc1ccc(Br)cc1Cl.O=C(O)C(=O)O,-67.1
4,COc1ccc(OC)c(CN2CCCC(C(=O)N3CCCCC3)C2)c1.O=C(O)C(=O)O (stereo not shown),-32.1
5,Cc1ccc(N(CCCCN2C(=O)c3ccccc3C2=O)C(=O)c2cccs2)cc1,-67.3
6,COc1ccc(-c2[nH]ncc2-c2nc(C)cs2)c(O)c1,13.5
7,CCC(C(=O)NC1CC1)n1nc(C)c2c(C)n(-c3ccc(C)cc3)nc2c1=O (stereo not shown),-62
8,Cc1nn(-c2nnc(NC3CCCCC3)nn2)c(C)c1Br,10.8
9,CNc1c(NS(=O)(=O)c2ccc(F)c(Cl)c2)c(=O)oc2ccccc12,3.54
10,CCCOC1CCCN(C(=O)c2ccc3oc(C(C)C)nc3c2)C1 (stereo not shown),3.64
11,NC(=O)C1CCN(CC(O)COc2ccc(-c3ccccc3)cc2)CC1 (stereo not shown),-34.4
12,c1cc(-c2nnn(CCOCCn3nnc(-c4ccncc4)n3)n2)ccn1,-0.329
13,COc1ccc(-c2csc3ncnc(N4CCN(S(=O)(=O)c5cccc(F)c5)CC4)c23)cc1,-3.5
14,O=C(CN(c1ccc2c(c1)OCCO2)S(=O)(=O)c1ccccc1)NCc1ccco1,4.37
15,N#CC1=C(N)Oc2n[nH]c(-c3ccccn3)c2C1c1c(F)cccc1Cl (stereo not shown),-3.23
16,COc1ccccc1N1CCN(C(=O)C2CC2)CC1,20
17,CCN(CC)S(=O)(=O)c1ccc(N2CCOCC2)c(NC(=O)c2cccc3ccccc23)c1,7.99
18,COc1ccccc1CN1CCN(Cc2cc(OC)c(OC)cc2OC)CC1.O=C(O)C(=O)O,-11.2
19,COc1cccc(-c2onc3ccc(C(=O)/C=C/N(C)C)cc23)c1,-31.4
20,O=C(Nc1ccc(S(=O)(=O)N2CCCCC2)cc1)C1CCN(C(=O)c2ccc(F)cc2)CC1,-33.7
21,CN1CCN(S(=O)(=O)c2ccc3c(c2)C(C)(C)C(=O)N3C)CC1,14.3
